An excerpt weighted towards active compounds, which were near 1.1% of everything screened.
S1P2 ag = S1P2 (human) receptor agonism | O95136 | S1P2-expressing cell line, agonist reporter read-out | AID 729 | 97,000 tested, 0.46% active | activation, % at 4.5 µM; in the data active = activation above about 16%
S1P2 blocker = antagonists of human S1P2 receptor; O95136; cell-based S1P2 antagonist assay, inhibition at 5 uM; inhibition, % at 5 µM; 97,000 tested, 0.21% active; AID 736; in the data active = inhibition above about 45%;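 note: CRE beta-lactamase reporter cells expressing human S1P2 stimulated with S1P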
GALR2 ag = activates the human galanin receptor 2 | O43603 | GALR2-expressing cells, agonist activation read-out | activation, % (no concentration beside the values) | 140,000 tested, 0.48% active; in the data active = activation above about 5%, passing the limit was not always enough
Target sequence (O43603 whole entry, looked up): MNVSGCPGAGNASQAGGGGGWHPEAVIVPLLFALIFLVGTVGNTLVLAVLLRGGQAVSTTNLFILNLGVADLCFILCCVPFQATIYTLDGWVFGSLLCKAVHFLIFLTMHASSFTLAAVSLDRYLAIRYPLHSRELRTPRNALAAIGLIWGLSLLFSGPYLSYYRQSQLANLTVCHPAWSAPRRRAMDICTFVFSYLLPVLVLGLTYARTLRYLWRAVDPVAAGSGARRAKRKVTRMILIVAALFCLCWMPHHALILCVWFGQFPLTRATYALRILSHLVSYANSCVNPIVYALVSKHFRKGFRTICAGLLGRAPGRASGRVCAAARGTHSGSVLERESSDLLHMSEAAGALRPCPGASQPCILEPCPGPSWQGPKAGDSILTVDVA
GALR2 blocker = blocks the human galanin receptor 2 | O43603 | GALR2-expressing cells, antagonist mode | AID 828 | inhibition, % at 4 µM | 140,000 tested, 0.39% active; in the data active = inhibition above about 27%;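 note: cells stimulated with galanin 1-16 at roughly its EC80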
GALR2 agon conf = confirmation of human galanin receptor 2 (GALR2) agonists | shares compounds with GALR2 ag | GALR2-expressing cells, agonist activation | activation, % at 5.6 µM | 460 tested, 10% active | AID 864; in the data active = activation above about 8.4%
BLA activ ctr = activates beta-lactamase reporter in GALR2 agonist counterscreen | shares compounds with GALR2 ag | CHO NFAT-bla reporter, beta-lactamase FRET activation | activation, % at 5.6 µM | 460 tested, 10% active | AID 865;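 active = activation above the screen-wide mean activation plus 3 SD, cut at about 8% in these data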
Each line names hits and unclear results; the compound was inactive in the other large screens (follow-up assays come after a bar, where shown).

CCCCCCC(=O)N1CCC(c2nc3c(nnn3Cc3ccccc3Cl)c(=O)[nH]2)CC1	none
CC(NC1CCCC1)C(=O)Nc1ccccc1-c1ccccc1 (stereo unspecified)	GALR2 ag 12 | GALR2 agon conf inactive | BLA activ ctr inactive
CCOC(=O)COc1ccc(S(=O)(=O)N2CCN(c3ccccc3)CC2)cc1	none (no result: S1P2 ag, S1P2 blocker)
COc1c(N)c2ccccc2[nH]c1=O	none (no result: S1P2 ag, S1P2 blocker)
CCCCCCc1cc2cc(S(=O)(=O)c3ccc(F)c(Cl)c3)c(=O)oc2cc1O	GALR2 ag 19 (no result: S1P2 ag, S1P2 blocker) | GALR2 agon conf 26 | BLA activ ctr 50
CCSc1ncc(C#N)c(N)n1	none | GALR2 agon conf inactive | BLA activ ctr inactive
COC(=O)C1=CN(C)C=C(C(=O)OC)C1c1ccc(O)c(OC)c1	none
COc1cccc(C(=O)NCC(=O)n2nc(C)cc2C)c1	none
CCN(CC)CCNC(=O)CCCNC(=O)Cn1cnc2sc(C)c(C)c2c1=O	none
O=C(N/N=C/c1ccc(-c2ccccc2[N+](=O)[O-])o1)c1cncc(Br)c1	none (no result: S1P2 ag, S1P2 blocker)
Cc1cccc2sc(NNC(=O)c3ccc(S(=O)(=O)N4CC(C)CC(C)C4)cc3)nc12 (stereo unspecified)	GALR2 ag 33 (no result: S1P2 ag, S1P2 blocker) | GALR2 agon conf inactive | BLA activ ctr inactive
O=C(NCCc1ccccc1)c1ccc(CS(=O)(=O)Cc2ccccc2F)o1	none | GALR2 agon conf inactive | BLA activ ctr inactive
O=C(NCCc1ccccc1)C(=O)c1c(-c2ccccc2)[nH]c2ccccc12	none (no result: S1P2 ag, S1P2 blocker)
O=S(=O)(c1ccc(N2CCN(CCO)CC2)nc1)N1CCCCC1	GALR2 ag 22 | GALR2 agon conf inactive | BLA activ ctr inactive
CC(C)CNS(=O)(=O)c1cc(C(=O)OCC(=O)c2ccc3c(c2)OCCO3)c(Cl)cc1Cl	none (no result: S1P2 ag, S1P2 blocker)
COc1cc2c(cc1OC)C(C(=O)NC1CC1)C1c3ccccc3CCN1C2=O (stereo unspecified)	none
Cc1c(C(=O)N/N=C/c2ccc(-c3ccccc3[N+](=O)[O-])o2)sc(N)c1C#N	GALR2 ag 16 (no result: S1P2 ag, S1P2 blocker) | GALR2 agon conf 9.2 | BLA activ ctr 11
CCC(C)N=CC1=C(O)C(C(=O)OC)C(C)(C)CC1=O (stereo unspecified)	GALR2 ag 49 | GALR2 agon conf inactive | BLA activ ctr inactive
O=C(COc1ccc(Cl)cc1)Nc1ccc(C(=O)NCc2cccnc2)cc1	none
Cc1nc(-c2cccc(S(=O)(=O)N3CCCC(C)C3)c2)cs1 (stereo unspecified)	GALR2 ag 27 | GALR2 agon conf inactive | BLA activ ctr inactive
COC(=O)C1=CN(C2CC2)C=C(C(=O)OC)C1c1ccccc1OC	none | GALR2 agon conf inactive | BLA activ ctr inactive
COC(=O)C1=C(C)Nc2ncnn2C1c1ccc(OCc2ccccc2)cc1 (stereo unspecified)	GALR2 ag 104 (no result: S1P2 ag, S1P2 blocker) | GALR2 agon conf inactive | BLA activ ctr inactive
COCCn1nnnc1C(c1ccc(OC)c(OC)c1)N1CCN(c2nc3ccccc3s2)CC1 (stereo unspecified)	none
CCOc1ccc(Br)cc1C(=O)Nc1ccc(C(=O)NCC(C)C)cc1	GALR2 ag 14 (no result: S1P2 ag, S1P2 blocker) | GALR2 agon conf 13 | BLA activ ctr inactive
C=CCc1cccc2cc(C(=O)N(CC)CC)c(=O)oc12	none
COc1cccc2cc(-c3nnc(SCC(=O)NCCc4ccccc4)n3C)oc12	none | GALR2 agon conf inactive | BLA activ ctr inactive
C/C(=N/O)c1ccc2c(c1)OCCOCCOc1cc(/C(C)=N/O)ccc1OCCOCCO2	none (no result: S1P2 ag, S1P2 blocker)
Cc1ccccc1OCCn1cc(/C=C(\C#N)C(=O)NCc2ccco2)c2ccccc21	none (no result: S1P2 ag, S1P2 blocker)
Cc1ccc(-n2nc3cc(C)c(N)cc3n2)cc1	none | GALR2 agon conf inactive | BLA activ ctr inactive
CCOC(=O)/C(N=Nc1sc(C(=O)OC)c(C)c1C(=O)OCC)=C(\O)CCl	none (no result: S1P2 ag, S1P2 blocker)
O=c1oc2ccccc2cc1-c1nc2c(s1)CCc1ccccc1-2	GALR2 ag 10 (no result: S1P2 ag, S1P2 blocker) | GALR2 agon conf inactive | BLA activ ctr inactive
O=C(CC1CCCCC1)Nc1ccccc1-c1ccccc1	none (no result: S1P2 ag, S1P2 blocker)
COc1ccc(CCNC(=O)CN2CCOc3ccccc32)cc1OC	GALR2 ag 18 (no result: S1P2 ag, S1P2 blocker) | GALR2 agon conf inactive | BLA activ ctr inactive
O=C(COc1ccccc1)Nc1sc2c(c1C(=O)NCc1cccnc1)CCCC2	none | GALR2 agon conf inactive | BLA activ ctr inactive
CCCCCCc1cc2cc(C(N)=O)c(=N)oc2cc1O	S1P2 ag 39, GALR2 ag 105 | GALR2 agon conf inactive | BLA activ ctr 23
CN(C)CCNC(=O)NC(=O)c1ccc(Cl)cc1	GALR2 ag 21 (no result: S1P2 ag, S1P2 blocker) | GALR2 agon conf inactive | BLA activ ctr inactive
COc1ccc(NS(=O)(=O)c2ccc(S(=O)(=O)N3CCCC3)cc2)cc1	GALR2 ag 15 | GALR2 agon conf inactive | BLA activ ctr inactive
CCN(CC)CCNC(=O)c1ccc(N2CCCCC2)c(NS(=O)(=O)c2ccc(C)cc2)c1	GALR2 ag 19 | GALR2 agon conf inactive | BLA activ ctr inactive
O=C(Cc1cc(=O)oc2cc(O)ccc12)NCC1CCC(C(=O)O)CC1 (stereo unspecified)	none | GALR2 agon conf inactive | BLA activ ctr inactive
Cc1cc(C)c2nc(NNC(=O)c3ccc(S(=O)(=O)N4CCCC(C)C4)cc3)sc2c1 (stereo unspecified)	GALR2 ag 18 (no result: S1P2 ag, S1P2 blocker) | GALR2 agon conf 8.2 | BLA activ ctr inactive
COc1ccc(-c2cc(C3CCN(c4cc(Cl)nc(N)n4)CC3)[nH]n2)cc1	none
Cc1cc(C)c2nc(NNC(=O)c3ccc(S(=O)(=O)N4CC(C)CC(C)C4)cc3)sc2c1 (stereo unspecified)	GALR2 ag 44 (no result: S1P2 ag, S1P2 blocker) | GALR2 agon conf 14 | BLA activ ctr inactive
COc1cccc(NC(=O)C2CCCN2C(=O)Nc2cccc(F)c2)c1 (stereo unspecified)	none
CNC(=O)c1cc2cc(Cl)cc(OC)c2oc1=O	none
Cc1oc2c(C)c3oc(=O)c4c(c3cc2c1C)CCC4	none | GALR2 agon conf inactive | BLA activ ctr inactive
CC(=O)c1c(C)[nH]c(C(=O)COc2ccc(C#N)cc2)c1C	none
Brc1ccc(-c2nc(N/N=C/c3cccnc3)c3ccccc3n2)cc1	GALR2 ag 76 | GALR2 agon conf inactive | BLA activ ctr inactive
CN(CC(=O)OCC(=O)c1c(N)n(C)c(=O)n(C)c1=O)S(=O)(=O)c1ccc(Cl)cc1	none (no result: S1P2 ag, S1P2 blocker)
COc1ccc2oc(=O)c(/C(C)=N/NC(=O)c3ccncc3)cc2c1	none (no result: S1P2 ag, S1P2 blocker)
COC(=O)c1ccc(N2CCCCC2)c(NS(=O)(=O)c2ccc(C)cc2)c1	GALR2 ag 18 | GALR2 agon conf inactive | BLA activ ctr inactive
CCOc1cc(/C=N\NC(=O)Cn2nc([N+](=O)[O-])cc2C)ccc1OCc1cccc2ccccc12	GALR2 ag 35 | GALR2 agon conf inactive | BLA activ ctr inactive
CC(C)c1nnc(NC(=O)CCC(=O)Nc2ccc(F)cc2)s1	none
Cn1c(=O)c(C(=S)NC(=O)C2CC2)c(N)n(Cc2ccccc2)c1=O	none
COc1ccc(NC(=S)Nc2cccc(S(=O)(=O)N3CCCCC3)c2)cc1	none (no result: S1P2 ag, S1P2 blocker)
O=C(NCCc1ccccc1)C(=O)N/N=C/c1ccc2c(c1)OCO2	none
O=C(NCCc1ccccc1)C(=O)N/N=C/c1ccccc1C(F)(F)F	none | GALR2 agon conf inactive | BLA activ ctr inactive

Assay outcomes (PubChem)
